Measured values: PubChem BioAssay (NCI)
About 79,000 compounds went through this panel and 15% of them were active in at least one assay; those are over-represented in the sample as a whole. No stated cut-off is given here; in the data, active means growth inhibition above about 70%; inactive means the rest.

What was measured:
[1] = NCI Yeast Anticancer Drug Screen. Data for the rad50 strain (AID 155);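 further: 0% = growth of vehicle-only cultures of the same strain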; conditions: S. cerevisiae rad50 strain growth inhibition; at 50.0 µM; active compounds read high
Method in brief: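 Growth of the mutant yeast was measured after compound exposure and referenced to vehicle-treated cultures.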

[2] = NCI Yeast Anticancer Drug Screen. Data for the mec2-1 strain (AID 157); conditions: S. cerevisiae mec2-1 strain, at 50.0 µM, active compounds read high
Method in brief: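 mec2-1 yeast strain, carrying an alteration in DNA damage repair or cell cycle control, was exposed to compounds; growth inhibition was measured relative to vehicle-treated controls.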

[3] = NCI Yeast Anticancer Drug Screen. Data for the sgs1 mgt1 strain (AID 161);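 further: 0% = growth of cultures given vehicle only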; conditions: S. cerevisiae sgs1 mgt1 strain, at 50.0 µM, active compounds read high
Method in brief: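 Compounds are added to genetically altered yeast, and growth is compared with cultures given vehicle alone to give percent inhibition.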

[4] = NCI Yeast Anticancer Drug Screen. Data for the cln2 rad14 strain (AID 165);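 further: 0% = growth equal to vehicle treated cultures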; conditions: S. cerevisiae cln2 rad14 strain, at 50.0 µM, active compounds read high
Method in brief: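 Yeast carrying cln2 and rad14 alterations (cell cycle control and DNA damage repair) were exposed to compounds. Growth inhibition was measured against vehicle-treated controls.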

[5] = NCI Yeast Anticancer Drug Screen. Data for the bub3 strain (AID 167); conditions: S. cerevisiae bub3 mutant strain, at 50.0 µM, active compounds read high
Method in brief: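 Whole-cell yeast assay. The mutant strain was incubated with compounds, and growth inhibition was determined by comparison with vehicle-treated cells.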

[6] = NCI Yeast Anticancer Drug Screen. Data for the mlh1 rad18 strain (AID 175); conditions: S. cerevisiae mlh1 rad18 strain growth inhibition; at 50.0 µM; active compounds read high
Method in brief: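 Growth inhibition of the yeast strain was measured after compound exposure and expressed relative to vehicle-treated controls. The strain carries defined defects in DNA damage repair.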

Measured: growth inhibition

O=c1cc(-c2ccc(F)cc2)oc2ccccc12
inactive: [1] 40% | [2] -7.45% | [3] -9.05% | [4] 0.95% | [5] 13.7% | [6] 30.4%

CCc1c(O)c2c(=O)n(C)c(=O)n3c4ccccc4n(c1=O)c23
inactive: [1] 40.4% | [2] 41.4% | [3] 45.7% | [4] 26.8% | [5] 38.9% | [6] 39.8%

Cc1cc2nc(C(O)C(O)C(O)C(O)c3nc4cc(C)c(C)cc4[nH]3)[nH]c2cc1C (stereo unspecified)
inactive: [1] 18.9% | [2] 3.35% | [3] -9.2% | [4] -1.2% | [5] -8.65% | [6] -0.85%

NC(=O)NCc1ccc(CNC(N)=O)cc1
inactive: [1] 11.3% | [2] 15.1% | [3] -2.9% | [4] -61.5% | [5] 3.25% | [6] 3.35%

CNC(=O)NC(c1cc(OC)c(O)c(OC)c1)c1cc2c(cc1O)OCO2 (stereo unspecified)
inactive: [1] 29.5% | [2] 38.8% | [3] 11.8% | [4] 9.6% | [5] 8.05% | [6] 44.6%

NC(=O)NC(=O)C1C2CC3OC(=O)C1C3C2 (stereo unspecified)
inactive: [1] 13.6% | [2] -4.35% | [3] -3.2% | [4] -37.9% | [5] 2.45% | [6] 20.9%

O=NN(CCCl)C(=O)NCc1ccc[n+]([O-])c1
inactive: [1] 19.7% | [2] 8.6% | [3] -2% | [4] 4.25% | [5] 2.2% | [6] 8.2%

COC(=O)CC1=CCCc2ccccc21
inactive: [1] -3.95% | [2] 1.55% | [3] -2.85% | [4] 7% | [5] 0.35% | [6] -22.2%

O=C(O)[Si](c1ccccc1)(c1ccccc1)c1ccccc1
inactive: [1] 43.7% | [2] 25.9% | [3] 39.6% | [4] 4.8% | [5] 20.1% | [6] 48.1%

O=c1oc(=O)c2c1ccc1c2cc2ccc3cccc4ccc1c2c34
inactive: [1] -17.9% | [2] -10.4% | [3] -8.2% | [4] -35.1% | [5] -11.2% | [6] -11.1%

CCc1nc(N)nc(N)c1-c1ccc2c(c1)nnn2CCc1ccccc1
inactive: [1] 11.2% | [2] 0.1% | [3] 3.6% | [4] 10.7% | [5] 5.05% | [6] 16.1%

Oc1cc(O)c2c(-c3c(O)c(-c4ccc(O)c(O)c4)[o+]c4cc(O)cc(O)c34)c(O)c(-c3ccc(O)c(O)c3)[o+]c2c1
inactive: [1] 44.4% | [2] 4.85% | [3] 9.6% | [4] 11.1% | [5] 22.7% | [6] 21.8%

COc1ccc(C(C)=C(C#N)C#N)cc1
inactive: [1] 18.9% | [2] 2.7% | [3] -5.65% | [4] 16.1% | [5] 20.4% | [6] 13.1%

BrC1CC2CCCCC2CC1Br (stereo unspecified)
inactive: [1] -1.45% | [2] 22.3% | [3] 21.4% | [4] -9.75% | [5] 8.8% | [6] 9.65%

O=P(NC1CCCCC1)(NC1CCCCC1)c1ccccc1
inactive: [1] -10.9% | [2] 13.2% | [3] -5.1% | [4] 18.3% | [5] 13.6% | [6] 1.25%

CCCC(O)c1ccccc1 (stereo unspecified)
inactive: [1] 31.2% | [2] 35.8% | [3] -9.65% | [4] 5.3% | [5] 3.7% | [6] 18.9%

C[N+](C)(C)CCCSc1nc2ccccc2[nH]1
inactive: [1] 9.6% | [2] -7.15% | [3] -52% | [4] -30.9% | [5] -24.4% | [6] -15.5%

CC1CCOCCCOC(=O)CCOCCC(=O)OCCCOCCCOC(=O)CCOCCC(=O)O1 (stereo unspecified)
inactive: [1] 0.7% | [2] 2.4% | [3] 5% | [4] 15.9% | [5] -5.95% | [6] -4.45%

C=C1C(O)CCC2(C)C1CCC1C2CCC2(C)C(C(C)CCCC(C)C)CCC12 (stereo unspecified)
inactive: [1] -5% | [2] -5.35% | [3] -3.1% | [4] -39.6% | [5] -4.4% | [6] -2.45%

Cn1cc(NC(=O)c2cc(NC(=O)CCCCCC(=O)Nc3cc(C(=O)Nc4cc(C(=O)NCCC(=N)N)n(C)c4)n(C)c3)cn2C)cc1C(=O)NCCC(=N)N
inactive: [1] -14.1% | [2] -14.9% | [3] -17.6% | [4] -1.35% | [5] -24.4% | [6] -3.6%

O=C(O)COc1ccccc1Cl
inactive: [1] 34.6% | [2] 13.3% | [3] 22.5% | [4] 19.8% | [5] 26.1% | [6] 11.8%
